Screening results as filed in PubChem.
SMARCA2 act: increases SMARCA2 function in MMTV reporter cells | MG213 cells, MMTV-luciferase reporter, dexamethasone, overnight | activation, % at 9.1 µM | hit rate 1% among 370,000; in the data active = activation above about 7.8%;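 note: 0% = vehicle wells and 100% = reference activator wells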
Gli-Sufu block: antagonists of Gli-Sufu signaling; Sufu-KO-LIGHT fibroblasts, Gli luciferase reporter luminescence; inhibition, % at 5 µM; hit rate 0.74% among 340,000; AID 588413;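 active = inhibition above about 55%, limit read from the data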;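 note: 0% = DMSO-treated cells and 100% = wells with medium but no cells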
Cardio protect: myocardial damage modulation in H9c2 cells; protection from H2O2 cell death, % at 20 µM; hit rate 0.63% among 360,000; AID 588492; H9c2 cardiomyocytes, H2O2 injury protection, ATPLite, 2 h;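 active = compounds giving at least 50% protection of heart cells from peroxide-induced death in the single-dose screen, raw or plate-pattern-corrected value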;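 note: 0% = DMSO wells with peroxide and 100% = DMSO wells without peroxide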
GalR3 antag: human GalR3 antagonism | O60755 | HEK293 GalR3-CNG cAMP membrane potential fluorescence; galR3 body fused to GalR1 C-terminus | inhibition, % at 3 µM | hit rate 0.44% among 360,000;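 active = inhibition above the screen-wide average plus 3 SD, cut at about 13% in these data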;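 note: forskolin and galanin both at EC90 stimulate the cells; cAMP rise reported by CNG channel membrane potential dye signal; 0% = forskolin plus galanin with DMSO and 100% = forskolin alone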
GAA850 FXN act: increases GAA850 frataxin promoter reporter activity; HEK293 lucGAA850 FXN promoter luciferase reporter, 24 h; percent of 10 µM SAHA response; activation, % at 6 µM; hit rate 0.56% among 360,000; AID 540364;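 active = activation above the average of all compounds screened plus 3 SD, cutoff fixed separately per campaign, cut at about 7.5% in these data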;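 note: 0% = DMSO wells and 100% = 10 µM SAHA wells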
NR2F2 inh: inhibitors of human COUP-TFII (NR2F2). P24468. HEK293T NGFI-A luciferase reporter, luminescence. inhibition, % at 8.6 µM. hit rate 0.7% among 370,000. AID 686940;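 active = inhibition above a per-plate cutoff, mean inhibition of test wells between control levels plus 3 SD, cut at about 38% in these data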;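 note: cells cotransfected with COUP-TFII expression vector driving the NGFI-A reporter; 0% = median of COUP-TF2 test wells and 100% = reporter-only cells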
Target sequence (P24468 whole entry, looked up): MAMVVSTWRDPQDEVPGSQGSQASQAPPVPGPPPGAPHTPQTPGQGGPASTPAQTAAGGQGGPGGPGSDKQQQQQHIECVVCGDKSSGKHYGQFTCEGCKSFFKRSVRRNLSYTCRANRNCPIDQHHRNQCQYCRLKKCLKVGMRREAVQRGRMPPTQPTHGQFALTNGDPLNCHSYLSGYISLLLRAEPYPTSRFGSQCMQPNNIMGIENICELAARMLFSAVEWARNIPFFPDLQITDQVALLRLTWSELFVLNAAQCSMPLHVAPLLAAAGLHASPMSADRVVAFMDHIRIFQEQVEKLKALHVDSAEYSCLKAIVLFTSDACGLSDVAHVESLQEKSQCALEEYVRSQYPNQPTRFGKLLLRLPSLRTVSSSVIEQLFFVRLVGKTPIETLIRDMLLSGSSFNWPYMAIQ
SMARCA2 act conf: confirmation of SMARCA2 (BRM) function activators; shares compounds with SMARCA2 act; hit rate 30% among 3,500; activation, % at 9.1 µM; MG213 cells, MMTV-luciferase with dexamethasone, luminescence, overnight; MG213 cells expressing E1A, Rb sequestered; DMSO wells 0%, reference activator 100%;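 active = activation above its plate's cutoff, the mean activation of tested wells plus 3 SD, cut at about 7.9% in these data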
VP16 Luc act: GAL4-VP16 reporter activation counter-screen; activation, % at 9.1 µM; hit rate 41% among 3,500; HEK293 GAL4-VP16 pG5luc reporter, luciferase luminescence; scaled: DMSO wells 0%, SAHA wells 100%; shares compounds with SMARCA2 act;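 active = activation above the solvent-only control well mean plus 3 SD, averaged across control plates, cut at about 5.2% in these data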
* = called active by the depositor. The list is not random: actives were taken first. Their share in the collection is about 3.4%.

How did CC(=O)Nc1c(-c2ccc(F)cc2)nc2ncccn12 do in these assays?
SMARCA2 act: -2; NR2F2 inh: 4

Results for CCN1C(=O)[C@H]2[C@@H](c3ccc(C)cc3)N3C(=O)N(c4cccc(F)c4)C(=O)[C@@]3(Cc3ccc(Cl)cc3)[C@H]2C1=O ?
SMARCA2 act: 1; Gli-Sufu block: -4; Cardio protect: 3; GalR3 antag: -7; GAA850 FXN act: 1; NR2F2 inh: 7

What do the screens show for `C=CCN1C(C(=O)OC)CN(Cc2cn(Cc3ccc(Cl)cc3)nn2)CCS1(=O)=O` (centres undefined)?
SMARCA2 act: 8.5*; NR2F2 inh: 5; SMARCA2 act conf: 2; VP16 Luc act: 2

Results for COc1ccc(-c2nc(C#N)c(NCc3cccnc3)o2)cc1OC ?
SMARCA2 act: 10*; Gli-Sufu block: -2; Cardio protect: -2; GalR3 antag: 0; GAA850 FXN act: 3; NR2F2 inh: -10; SMARCA2 act conf: -2; VP16 Luc act: 3

Results for CCOc1ccc(C(=O)NC(C(=O)NCC(c2cccs2)N(C)C)C(C)C)cc1 (centres undefined) ?
SMARCA2 act: -3; Gli-Sufu block: 5; Cardio protect: -4; GalR3 antag: -4; GAA850 FXN act: 1; NR2F2 inh: -14

How did COC(=O)/C=C1\OCc2ccc(C)cc21 do in these assays?
SMARCA2 act: -2; GalR3 antag: -1; NR2F2 inh: 1

Results for O=C(CNC(=O)c1ccccc1F)c1ccccc1 ?
SMARCA2 act: 10*; Gli-Sufu block: -55; Cardio protect: -8; GalR3 antag: -4; GAA850 FXN act: 4; NR2F2 inh: -43; SMARCA2 act conf: 5; VP16 Luc act: 9.6*

Results for COc1ccc(CN2CCC(C(=O)Nc3ccc(Oc4cccnc4)cc3)CC2)cc1 ?
SMARCA2 act: -2; Gli-Sufu block: 32; Cardio protect: -7; GalR3 antag: 0; GAA850 FXN act: -2; NR2F2 inh: 31

How did CCCn1c(=S)[nH]c2cc(C(=O)N3CCN(C(=O)OCC)CC3)ccc2c1=O do in these assays?
SMARCA2 act: -3; Gli-Sufu block: -10; Cardio protect: -2; GalR3 antag: -8; GAA850 FXN act: -1; NR2F2 inh: 11

What do the screens show for `O=C(CNS(=O)(=O)c1ccccc1)OCC(=O)c1ccc(OC(=O)c2ccccc2)cc1`?
SMARCA2 act: 8.7*; Gli-Sufu block: -1; Cardio protect: -3; GalR3 antag: -7; GAA850 FXN act: 4; NR2F2 inh: -11; SMARCA2 act conf: 18*; VP16 Luc act: 2

How did Cc1ccc(C=Cc2ccccn2)cc1 do in these assays?
SMARCA2 act: 1; Cardio protect: -16; GalR3 antag: 3; GAA850 FXN act: 3; NR2F2 inh: -59

What do the screens show for `CSc1ccccc1OCc1cc(C(=O)N2CCSCC2)no1`?
SMARCA2 act: 13*; Gli-Sufu block: -55; Cardio protect: 0; GalR3 antag: -4; GAA850 FXN act: 7; NR2F2 inh: -13; SMARCA2 act conf: 9.6*; VP16 Luc act: 10*

How did C#CC(=O)N(c1cccc(OC)c1)C(C(=O)NC1CCCC1)c1cccs1 (centres undefined) do in these assays?
SMARCA2 act: -11; Gli-Sufu block: 0; Cardio protect: -15; GalR3 antag: -7; GAA850 FXN act: -17; NR2F2 inh: -9

How did O=c1ccccn1CCOc1ccc(Cl)cc1 do in these assays?
SMARCA2 act: -1; Gli-Sufu block: 2; Cardio protect: 5; GalR3 antag: -4; GAA850 FXN act: 2; NR2F2 inh: 6

What do the screens show for `N#Cc1ccc(/C=C\c2nccc3c2[nH]c2ccccc23)cc1`?
SMARCA2 act: 9.9*; Gli-Sufu block: -5; Cardio protect: -18; GalR3 antag: -4; GAA850 FXN act: 1; NR2F2 inh: -2; SMARCA2 act conf: 10*; VP16 Luc act: -2

What do the screens show for `Cc1cc(NC(=O)CCCn2cc([N+](=O)[O-])cn2)n(Cc2ccc(F)cc2)n1`?
SMARCA2 act: -1; Gli-Sufu block: 1; Cardio protect: -5; GalR3 antag: -8; GAA850 FXN act: 2; NR2F2 inh: -5

Results for COC(=O)[C@]12C[C@H](CC(=O)NCc3cccs3)C(=O)N(Cc3ccc(Cl)cc3Cl)C1=C[C@H](COCc1ccccc1)O[C@@H]2C ?
SMARCA2 act: -5; NR2F2 inh: -1

What do the screens show for `Cc1ccc(-c2nnc(SCC(=O)Nc3ccc(Oc4ccccc4)cc3)n2-c2ccc(Cl)cc2)cc1`?
SMARCA2 act: -5; NR2F2 inh: 9

How did CCOC(=O)Nc1ccc2c(C)cc(=O)oc2c1 do in these assays?
SMARCA2 act: 11*; Gli-Sufu block: -51; Cardio protect: -2; GalR3 antag: -6; GAA850 FXN act: 4; NR2F2 inh: -60; SMARCA2 act conf: 2; VP16 Luc act: 8.7*

Results for CCn1c(=O)c(C(=O)NNS(=O)(=O)c2ccc(Br)cc2)c(O)c2ccccc21 ?
SMARCA2 act: -2; Gli-Sufu block: 0; Cardio protect: -11; GalR3 antag: -3; GAA850 FXN act: 1; NR2F2 inh: 7

What do the screens show for `CCC(=O)Nc1cc(-c2cc3ccccc3oc2=O)ccc1OC`?
SMARCA2 act: 9.3*; Gli-Sufu block: -99; Cardio protect: -3; GalR3 antag: -3; GAA850 FXN act: 2; NR2F2 inh: -57; SMARCA2 act conf: 11*; VP16 Luc act: 9.6*

What do the screens show for `O=C(O)c1c[nH]c2nccnc12`?
SMARCA2 act: 3; Cardio protect: -1; GalR3 antag: -5; GAA850 FXN act: 1; NR2F2 inh: 19

Results for Nc1nc(NCc2ccco2)nc(Nc2ccccc2)c1[N+](=O)[O-] ?
SMARCA2 act: 3; Gli-Sufu block: 2; Cardio protect: 5; GalR3 antag: -3; GAA850 FXN act: 3; NR2F2 inh: 0

Results for C=CCNC(=O)c1c(Cl)cnn1-c1ccc(C)cc1 ?
SMARCA2 act: 12*; Gli-Sufu block: -56; Cardio protect: -1; GalR3 antag: -8; GAA850 FXN act: 7; NR2F2 inh: -19; SMARCA2 act conf: 6; VP16 Luc act: 5.4*
